Measurements from PubChem BioAssay (NCI).
This is part of a sample that, as a whole, favours compounds with a hit. Of some 83,000 tested, about 20% had one in any assay.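 Growth was measured after 48 h exposure to one concentration of compound in 96-well plates. Values under 10 count as active.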 Unmarked numbers belong to inactive results. Active and inactive are the calls of the source.

Assays:
Experiment in all cases: NCI-60 one-dose screen, 48 h (100 = growth as untreated, 0 = no growth, -100 = all killed)
NCI-H23 lung = details: 10 µM unless noted
NCI-H226 lung = details: 10 µM unless noted
NCI-H322M lung = details: 10 µM unless noted
NCI-H460 lung = details: 10 µM unless noted
HOP-92 NSCLC = details: 10 µM
NCI-H522 lung = details: 10 µM
A549/ATCC NSCLC = details: 10 µM unless noted
786-0 renal = details: 10 µM unless noted
COLO 205 colon = details: 10 µM unless noted

SMILES | growth (NCI-H23 lung) [%] | growth (NCI-H226 lung) [%] | growth (NCI-H322M lung) [%] | growth (NCI-H460 lung) | growth (HOP-92 NSCLC) | growth (NCI-H522 lung) | growth (A549/ATCC NSCLC) [%] | growth (786-0 renal) | growth (COLO 205 colon)
Cc1ccc2c(c1)C(=O)CCS2 | 100 | 101 | 93.5 | 117% | 89.1% | 95.2% | 97.2 | 101% | 98.2%
Nc1cc2c(cc1Br)[nH]c(=O)c1ccccc12 | 54.4 | 54.8 | 83.8 | 38.4% | 35% | 43% | 29.3 | 58.6% | 68.1%
O=C(/C=C1\C(=O)N(Cc2ccccc2)c2ccccc21)c1ccc(OCCN2CCCCC2)cc1 | 58.9 | 84.6 | 92.6 | 87.7% | 10.7% | -44.5% (active) | 83 | -74.3% (active) | -34% (active)
COc1ccc(C(=O)CN2C(=O)NC(c3ccccc3)(c3ccccc3)C2=O)cc1 | 103 | 93.2 | 110 | 102% | 71.5% | 96.5% | 103 | 109% | 115%
O=c1oc2ccc3ccccc3c2cc1-c1ccnc2[nH]c(=S)[nH]c(=O)c12 | 94.7 | 94.5 | 92.9 | 103% | 88.3% | 88% | 97 | 97.5% | 111%
COC(=O)c1ccc2[nH]c(O)c(C(=Nc3ccc(N(C)C(=O)CN4CCN(C)CC4)cc3)c3ccc(OC)cc3)c2c1 | 28.1 | 25.8 | 38 | 14.8% | 38% | 17.4% | 16 | 21.7% | 0.878% (active)
COc1cc(N2C(=O)C=CC2=O)ccc1N1C(=O)C=CC1=O | 105 | 105 | 116 | 104% | 93.1% | -59.8% (active) | 103 | 107% | 53%
O=C(N/N=C/c1ccccc1Cl)c1cccc2ccccc12 | 97.9 | 99.7 | 108 | 98.9% | 94.8% | 84.5% | 97.5 | 105% | 114%
Cc1cc2c(-c3nc4ccccc4n3C)c(O)c(O)cc2c(O)c1-c1c(C)cc2c(-c3nc4ccccc4n3C)c(O)c(O)cc2c1O | 24.7 | 68.1 | 73 | 7.3% (active) | 52.1% | 41.4% | 26.7 | 76% | 4.14% (active)
c1cc(C2CCCCC2)ccc1OCCCCCCN1CCNCC1 | 42.3 | 81.9 | 82 | -7.36% (active) | 6.55% (active) | 77.7% | 36.5 | 58.3% | -52.2% (active)
COc1ccc(-c2cn3ccnc3c(-c3ccc4ncn(C5CCCCC5)c4c3)n2)cc1 | 37.9 | 64.1 | 68.5 | 8.91% (active) | 47.7% | -20.9% (active) | 31.4 | 16.8% | -8.01% (active)
NNC(=O)CNc1ccc2ccccc2c1 | 101 | 109 | 115 | 113% | 70.4% | 98.5% | 115 | 105% | 109%
COC(=O)c1ccc(C(=Nc2ccc(N(C)C(=O)CN3CCN(C)CC3)cc2)c2c(O)[nH]c3ccc(C(=O)OC)cc23)cc1 | 35.4 | 33 | 47.3 | 43.7% | 51.1% | 19% | 35.6 | 36.4% | 21.8%
O=C(Nc1ccc(Cl)cn1)C1(c2ccccc2)CCCCC1 | 114 | 103 | 119 | 102% | 60.7% | 140% | 110 | 97.5% | 103%
O=C1NCCN1/N=C/c1c(Cl)nc2n1CCS2 | 106 | 151 | 94.6 | 111% | 51.3% | 34.3% | 113 | 90% | 133%
CCOc1nc(-c2ccccc2)cc2c(O)c(C(=O)N/N=C/c3ccccc3O)[nH]c(=O)c12 | 62.7 | 106 | 107 | 107% | 82.8% | 81.9% | 85.3 | 103% | 105%
O=C(O)c1occ(Cl)c1Cl | 112 | 114 | 116 | 118% | 95.3% | 116% | 97.8 | 111% | 114%
CCCCCCCCCC[N+](C)(C)C | 28.8 | 45 | 75.6 | 13% | -24.5% (active) | 18.1% | 34.3 | 8.96% (active) | -49.9% (active)
CCCCCCCCCCCCc1ccc([N+](CC)(CC)CC)cc1 | 17.6 | 59.3 | 88.5 | 44% | 40.9% | 33.8% | 61.1 | 65.6% | 20.3%
Cc1ccc2c(O)c(O)cc(NC(C)CCCN)c2n1 (stereo not given) | 20.7 | 111 | 26 | 107% | 84.4% | 22.3% | 84.6 | 95.8% | 32.7%
CCOC(=O)c1cc(-c2ccc(OC)cc2)[nH]c1NNC(=O)CCOC | 114 | 105 | 118 | 119% | 73.1% | 98% | 99.9 | 84.3% | 109%
CCOc1ccc(/C=N/NC(=O)c2cccc3ccccc23)cc1OCC | 92.3 | 96.7 | 119 | 101% | 68.5% | 87.4% | 96.6 | 102% | 110%
CC(=O)c1nn(-c2ccc(C)cc2)cc1C(=O)c1cc2c(ccc3ccccc32)oc1=O | 91.2 | 90.1 | 91.5 | 100% | 77.6% | 81.5% | 96.8 | 93.4% | 107%
NC(=O)CC(NC(=O)COc1ccc(Cl)cc1Cl)C(=O)O (stereo not given) | 101 | 102 | 102 | 104% | 96.4% | 98% | 106 | 108% | 106%
CCCOC(=O)c1c(C)n(C)c2scc[n+]12 | 29 | 87.2 | 51.2 | 110% | 30.1% | 79.2% | 62.9 | 62.9% | 84.9%
O=C1/C(=C/c2ccc(Cl)cc2)CCC/C1=C\c1ccc(Cl)cc1 | 70.7 | 104 | 99.6 | 97.7% | 74.4% | 83% | 65.7 | 91.3% | 73.3%
Cc1nc(NC(=S)Nc2ccc(F)cc2)sc1C(=O)NNC(=S)Nc1ccc(F)cc1 | 38 | 60.7 | 86.8 | 70.2% | 19.7% | 33.9% | 66.2 | 18.9% | 85.9%
Cc1ccc(C(C)C)c(OCc2ccc(C(=O)N/N=C/c3cccc(O)c3O)cc2)c1 | 25.9 | 68.1 | 43.1 | 12.5% | 37.9% | 47.4% | 52.9 | 16% | 16.3%
OCC(O)C(O)CC1SCCS1 (stereo not given) | 97.3 | 91.9 | 109 | 108% | 104% | 96.6% | 101 | 96% | 106%
CC(C)OC(=O)c1ccc2n1CCCc1cnc(Nc3ccccc3)nc1-2 | 67 | 84.4 | 116 | 86.6% | 75.6% | 63.3% | 74.4 | 83.3% | 86%
